Results: PubChem BioAssay
Potency and affinity values are given separately. Records with an inconclusive call do not appear. The source made the active and inactive calls.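 How the source made its calls, unless noted: active means signal-lowering compounds whose fitted half-maximal concentration is at or below twice the top tested dose in every run; inconclusive means runs disagree, flat 30 to 70% inhibition, or poor curve fit; inactive means the rest.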

Test: IOSE-T80 viability loss, PAX8-independent line – cell-based, cherry-pick, selectivity assay for PAX8 inhibitor project, dose response (AID 687032;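 active means fitted half-maximal concentration for viability loss no higher than twice the top valid dose, in every repeat run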;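 further: cells exposed to compound for 96 h before reading; 0% = neutral control wells and -100% = 2 µM mitoxantrone kill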)
Conditions: CellTiterGlo ATP luminescence, 96 h; series mostly up to 35 µM; activity change, negative = viability loss: at the top concentration

Compound | activity change, negative = viability loss
Cc1ccccc1-c1ccc2c(c1)O[C@H](CN(C)C(=O)Nc1ccc(C(F)(F)F)cc1)[C@@H](C)CN([C@H](C)CO)S2(=O)=O | 1.91% (inactive)
COc1ccccc1C#Cc1ccc2c(c1)O[C@@H](CN(C)Cc1cncnc1)[C@H](C)CN([C@H](C)CO)S2(=O)=O | 18.4% (inactive)
C[C@@H]1CN([C@H](C)CO)S(=O)(=O)c2ccc(C#CC3CCCC3)cc2O[C@H]1CN(C)Cc1cccnc1 | 11.1% (inactive)

Test: CMV-driven luciferase expression suppression in HEK293 – cell-based, luminescence, dry powder, counter-screen for Pax8 inhibitor project, dose response (AID 743020);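 further: HEK293 cells stably expressing the CMV luciferase reporter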
Conditions: HEK293 CMV-luciferase reporter, SteadyGlo luminescence, 24 h; series mostly up to 35 µM; activity change, negative = inhibition: at the top concentration

Compound | activity change, negative = inhibition
COc1ccc2c3c([nH]c2c1)[C@H](CO)N(C(=O)Nc1cccc(F)c1)CC31CCN(S(=O)(=O)c2cccc(C)c2)CC1 | -19.3% (inactive)
COc1ccc(-c2ccc3c(c2)[C@@H]2[C@@H](CCN2S(=O)(=O)c2ccc(OC)cc2)[C@@H](CO)N3C)cc1 | 1.06% (inactive)
C[C@@H]1CN([C@H](C)CO)C(=O)c2cc(NC(=O)Nc3ccccc3)ccc2O[C@@H](C)CCCCO[C@@H]1CN(C)CC1CCCCC1 | 0.253% (inactive)
C[C@@H]1CN([C@H](C)CO)C(=O)CCCn2cc(nn2)CO[C@H]1CN(C)C(=O)Nc1ccc(-c2cccs2)cc1 | 10.3% (inactive)
C[C@H](CO)N1C[C@H](C)[C@H](CN(C)S(=O)(=O)c2ccc(Cl)cc2)OCCCC[C@H](C)Oc2ccc(NS(=O)(=O)c3ccc(Cl)cc3)cc2C1=O | -1.11% (inactive)
C[C@H]1CCCCO[C@H](CN(C)Cc2ccc(C(F)(F)F)cc2)[C@@H](C)CN([C@@H](C)CO)C(=O)c2cc(NS(=O)(=O)c3ccc(F)cc3)ccc2O1 | 2.73% (inactive)
Cc1cccc(S(=O)(=O)N2CC[C@@H]3[C@H](CO)N(C)c4ccc(-c5ccc(C#N)cc5)cc4[C@@H]32)c1 | 5.79% (inactive)
C[C@@H]1CCCCO[C@@H](CN(C)C(=O)c2ccccc2)[C@H](C)CN([C@H](C)CO)C(=O)c2cc(NC(=O)Nc3ccc(C(F)(F)F)cc3)ccc2O1 | 9.11% (inactive)
C[C@H]1CN([C@@H](C)CO)S(=O)(=O)c2ccc(C#Cc3ccc(F)cc3)cc2O[C@@H]1CN(C)C(=O)NC1CCCCC1 | 82.6% (inactive)
C[C@@H]1CCCCO[C@H](CN(C)Cc2ccccc2)[C@@H](C)CN([C@@H](C)CO)C(=O)c2cc(NC(=O)Nc3ccc(C(F)(F)F)cc3)ccc2O1 | -5.3% (inactive)
O=C(Nc1ccc(C(F)(F)F)cc1)Nc1ccc2c(c1)[C@@H]1C[C@H](CC(=O)N3CCc4ccccc4C3)O[C@H](CO)[C@@H]1O2 | 15.6% [at 30 µM] (inactive)
CC(C)NC(=O)N(C)C[C@H]1OCCCC[C@@H](C)Oc2ccc(NC(=O)Nc3ccc(C(F)(F)F)cc3)cc2C(=O)N([C@@H](C)CO)C[C@H]1C | -16.3% (inactive)
COc1cccc(C#Cc2ccc3c(c2)O[C@@H](CN(C)C(=O)c2ccccn2)[C@H](C)CN([C@@H](C)CO)S3(=O)=O)c1 | 4.26% (inactive)
C[C@@H]1CCCCO[C@@H](CN(C)C(=O)Nc2ccc(C(F)(F)F)cc2)[C@H](C)CN([C@H](C)CO)C(=O)c2cc(NS(=O)(=O)c3ccc(Cl)cc3)ccc2O1 | 2.97% (inactive)
C[C@@H]1CCCCO[C@@H](CN(C)S(=O)(=O)c2ccc(F)cc2)[C@H](C)CN([C@H](C)CO)C(=O)c2cc(NS(=O)(=O)c3ccc(Cl)cc3)ccc2O1 | 1.2% (inactive)
CC(C)CC1NC(=S)N(Cc2ccccc2)C1=O (configuration not stated) | 8.02% (inactive)
CC(C)CC#Cc1ccc2c(c1)O[C@H](CN(C)S(=O)(=O)c1ccc(F)cc1)[C@@H](C)CN([C@@H](C)CO)S2(=O)=O | 7.3% (inactive)
C[C@@H]1CCCCO[C@H](CN(C)CC2CCCCC2)[C@H](C)CN([C@@H](C)CO)C(=O)c2cc(NC(=O)Nc3ccccc3)ccc2O1 | 6.34% (inactive)
C[C@H]1CCCCO[C@H](CN(C)Cc2ccc(C(F)(F)F)cc2)[C@@H](C)CN([C@@H](C)CO)C(=O)c2cc(NS(=O)(=O)c3cccs3)ccc2O1 | -8.6% (inactive)
C[C@@H]1CCCCO[C@H](CN(C)C(=O)Nc2ccc(C(F)(F)F)cc2)[C@@H](C)CN([C@@H](C)CO)C(=O)c2cc(NC(=O)Nc3ccc(C(F)(F)F)cc3)ccc2O1 | -5.17% (inactive)

Compound | activity change, negative = inhibition
COc1cccc(S(=O)(=O)N2CCCCN3[C@@H](CO)[C@@H](c4ccc(C#CCC(C)C)cc4)[C@@H]3C2)c1 | 4.01% (inactive)
C[C@H]1CCCCO[C@@H](CN(C)Cc2ccc3c(c2)OCO3)[C@@H](C)CN([C@@H](C)CO)C(=O)c2cc(NC(=O)Nc3ccc(F)cc3)ccc2O1 | -7.53% (inactive)
Cc1ccc(S(=O)(=O)Nc2ccc3c(c2)C(=O)N([C@H](C)CO)C[C@@H](C)[C@H](CN(C)Cc2ccc(Cl)c(Cl)c2)OCCCC[C@H](C)O3)cc1 | -11.6% (inactive)
C[C@@H]1CN([C@H](C)CO)S(=O)(=O)c2ccc(-c3ccc(C#N)cc3)cc2O[C@@H]1CN(C)Cc1cccc(F)c1 | 13.8% (inactive)
C[C@H]1CN([C@@H](C)CO)C(=O)Cc2cc(NC(=O)NC3CCCCC3)ccc2O[C@H]1CN(C)Cc1ccc(-c2ccccc2)cc1 | 3.36% (inactive)
O=C(Nc1ccc(F)cc1)N1CC(=O)N2[C@@H](CO)[C@@H](c3ccc(C#Cc4ccc(F)cc4)cc3)[C@@H]2C1 | -2.95% (inactive)
Cc1ccc(S(=O)(=O)N(C)C[C@H]2Oc3cc(C#Cc4ccncc4)ccc3S(=O)(=O)N([C@H](C)CO)C[C@H]2C)cc1 | -7.57% (inactive)
O=C(Cc1ccccc1)N1CC[C@H]2[C@H](CO)Nc3ccc(C4=CCCCC4)cc3[C@H]21 | -5.15% (inactive)
Cc1noc(C)c1S(=O)(=O)Nc1ccc2c(c1)C(=O)N([C@H](C)CO)C[C@@H](C)[C@H](CN(C)C(=O)Nc1ccc(C(F)(F)F)cc1)OCCCC[C@@H](C)O2 | -1.76% (inactive)
C[C@@H]1CN([C@H](C)CO)C(=O)c2cc(NC(=O)Cc3ccccc3)ccc2O[C@@H](C)CCCCO[C@@H]1CN(C)Cc1ccc(C(F)(F)F)cc1 | 7.04% (inactive)
C[C@H](CO)N1C[C@H](C)[C@@H](CN(C)S(=O)(=O)c2cccc(F)c2)OCc2ccccc2-c2c(n(C)c3ccccc23)C1=O | -0.722% (inactive)
C[C@@H]1CN([C@@H](C)CO)C(=O)Cc2cc(NC(=O)Cc3cn(C)c4ccccc34)ccc2O[C@H]1CN(C)Cc1ccc(Oc2ccccc2)cc1 | -39.1% (inactive)
C[C@H]1CCCCO[C@H](CN(C)C(=O)C2CCCCC2)[C@@H](C)CN([C@@H](C)CO)C(=O)c2cc(NS(=O)(=O)c3ccc(Cl)cc3)ccc2O1 | -6.19% (inactive)
C[C@@H]1CN([C@H](C)CO)C(=O)c2cc(NC(=O)Nc3ccc(F)cc3)ccc2O[C@@H](C)CCCCO[C@@H]1CN(C)Cc1ccc(Cl)c(Cl)c1 | -5.37% (inactive)
C[C@@H]1CN([C@H](C)CO)C(=O)c2cc(NC(=O)Nc3cccc4ccccc34)ccc2O[C@@H]1CN(C)C(=O)Nc1cccc2ccccc12 | 2.18% (inactive)
C[C@@H]1CCCCO[C@H](CN(C)Cc2ccc(C(F)(F)F)cc2)[C@H](C)CN([C@H](C)CO)C(=O)c2cc(NC(=O)c3ccccc3)ccc2O1 | 2.12% (inactive)
Cc1ccccc1-c1ccc2c(c1)O[C@H](CN(C)C(=O)Nc1ccc(C(F)(F)F)cc1)[C@@H](C)CN([C@H](C)CO)S2(=O)=O | -2.04% (inactive)
COc1ccccc1C#Cc1ccc2c(c1)O[C@@H](CN(C)Cc1cncnc1)[C@H](C)CN([C@H](C)CO)S2(=O)=O | -23.1% (inactive)
C[C@@H]1CN([C@H](C)CO)S(=O)(=O)c2ccc(C#CC3CCCC3)cc2O[C@H]1CN(C)Cc1cccnc1 | 104% (inactive)
